# In PubChem BioAssay (NCATS):
# Records with an inconclusive call do not appear. Active and inactive are the calls of the source. Calls follow the shape of the dose curve; as a rule, active = well fitted inhibition curve with a large enough effect; inconclusive = small, poorly fitted or top-dose-only effect; inactive = flat fitted curve, though single readings scatter.
# Test: P-glycoprotein substrates identified in KB-8-5-11 adenocarcinoma cell line, qHTS therapeutic library screen (AID 1346987); also: nearly all actives have a fitted effect of over 65% in size
# Details: KB-8-5-11 (P-gp overexpressing) viability, CellTiter-Glo, 72 h; series mostly up to 44.5 µM; activity change, negative = cytotoxicity: at the top concentration
# Description: The ATP-binding cassette transporters P-glycoprotein (P-gp) is known to limit brain penetration of many chemotherapy drugs. […] As such, we developed a high-throughput screen (HTS) to identify substrates of P-gp from a series of chemical libraries including the National Center for Advancing Translational Sciences Pharmaceutical Collection NPC, 2,816 compounds), testing a total of 10,804 compounds, most of which have known mechanisms of action. We used the CellTiter-Glo viability assay to test library compounds against the parental KB-3-1 human cervical adenocarcinoma cell line and the colchicine-selected sub-line KB-8-5-11 that over-expresses P-gp. KB-8-5-11 cells were also tested in the presence of a P-gp inhibitor (tariquidar) to assess reversability of transporter-mediated resistance. Of the tested compounds, a total of 90 P-gp substrates were identified including 55 newly identified P-gp substrates. Substrates were confirmed using an orthogonal killing assay against HEK-293 cells transfected with P-gp. As exemplars, we confirmed that […] (cyclin-dependent kinase inhibitor); AT9283, (Janus kinase 2/3 inhibitor); ispinesib (kinesin spindle protein inhibitor); gedatolisib (PKI-587, phosphoinositide 3-kinase/mammalian target of rampamycin inhibitor); GSK-690693 (AKT inhibitor); and KW-2478 (heat shock protein 90 inhibitor) were substrates , and direct ATPase stimulation was assessed. ABCG2 was also found to confer high levels of resistance to AT9283, GSK-690693 and gedatolisib, while ispinesib, AT7519 and KW-2478 were weaker substrates.
# The HeLa derivative cell line, KB-3-1, and its colchicine-selected, P-gp-overexpressing subline, KB-8-5-11 were maintained in DMEM with 10% FCS and Pen/Strep with glutamine at 37 degree C in 5% CO2. For KB-8-5-11 cells, colchicine was added to the medium at a concentration of 100 ng/mL. HEK-293 cells transfected with empty vector (pcDNA) or vector containing human ABCB1 (MDR-19) or ABCG2 (R-5) have been described previously (Robey, Lin, Qiu, Chan & Bates, 2011) and were maintained in EMEM supplemented with 10% FCS, Pen/Strep and glutamine with 2 mg/ml G418 to select for the expression of the transporter. Cultures were confirmed to be free of mycoplasma infection using the MycoAlert Mycoplasma Detection Kit (Lonza, Walkersville, MD). For the screen, assay medium was identical to culture medium except for KB-8-5-11 where colchicine was excluded from the medium.
# All cell lines were plated into 1536-well plates at 500 cells/well in 5 uL media. Compounds were then pinned in dose-response using a 1536-head pin tool (Kalypsis, San Diego, CA) and plates were incubated at 37 degree C in 5% CO2 for an additional 72 h. CellTiter-Glo reagent (Promega) was dispensed into the wells, incubated for 5 min and luminescence was read on a ViewLux instrument (Perkin-Elmer). Cytotoxic compounds were defined as those that yielded a curve class of -1.1, -1.2, -2.1, -2.2, -2.3, or -2.4, a maximum response of >50% and an AC50 of < 10 uM. Cherry-picked hits from screening analysis were tested with both the KB pair of cell lines, and the pcDNA (empty vector control) and MDR-19 (P-gp overexpressing) pair were tested, in the absence and presence of tariquidar.
# % is scaled to controls: 0 for no effect and ±100 for the full control effect; potency is read from the fitted curve at half-maximal effect.
Structure (SMILES),"activity change, negative = cytotoxicity",outcome,Potency
CC(C)c1noc(C2CCN(c3ncnc(Nc4ccc(S(C)(=O)=O)cc4F)c3[N+](=O)[O-])CC2)n1,-22% (inactive),–,–
Cc1sc2c(c1C)C(c1ccc(Cl)cc1)=N[C@H](CC(=O)NCCCCNC(=O)COc1cccc3c1C(=O)N([C@H]1CCC(=O)NC1=O)C3=O)c1nnc(C)n1-2,–,inactive,–
CCC[C@@]1(CCc2ccccc2)CC(O)=C([C@H](CC)c2cccc(NS(=O)(=O)c3ccc(C(F)(F)F)cn3)c2)C(=O)O1,-1.6% (inactive),–,–
CC(O)C(C)n1ncn(-c2ccc(N3CCN(c4ccc(OCC5COC(Cn6cncn6)(c6ccc(Cl)cc6Cl)O5)cc4)CC3)cc2)c1=O (stereo not given),–,–,14.6 µM (active)
NS(=O)(=O)c1ccc(NC(=O)Nc2ccc(F)cc2)cc1,-0.748% (inactive),–,–
CC(=O)O[C@@H]1C[C@]2(C)[C@@]3(CCC4[C@@]5(C)CC[C@H](O[C@@H]6O[C@H](C(=O)O)[C@@H](O)[C@H](OC7OC(CO)C(O)C(O)[C@H]7O[C@@H]7O[C@@H](C)[C@H](O)[C@@H](O)[C@H]7O[C@@H]7OC[C@](O)(CO)[C@H]7O)[C@H]6OC6OC(CO)C(O)C(O)C6O)C(C)(C)C5CC[C@]42C)OC[C@@]12CCC(C)(C)CC23 (stereo not given in full),-11.3% [at 9.29 µM] (inactive),–,–
CN(C)N(C)C(=O)[C@@]1(Cc2ccccc2)CCCN(C(=O)[C@@H](Cc2c[nH]c3ccccc23)NC(=O)C(C)(C)N)C1,–,inactive,–
COc1ccc(CN2CCN(CCCSc3cc(C(C)(C)C)c(O)c(C(C)(C)C)c3)CC2)c(OC)c1OC,-16.1% [at 9.29 µM] (inactive),–,–
CCC/C=C/C=C/C1CC(O)C2(O)C(=O)OCC12 (stereo not given),–,inactive,–
C=C1C(=O)OC2/C=C(\CO)CC/C=C(\C=O)C(OC)C(OC(=O)C(C)CC)C12 (stereo not given),-5.47% [at 17.3 µM] (inactive),–,–
O=C(/C=C/c1ccccc1O)O[C@@H]1O[C@H](CO)[C@@H](O)[C@H](O)[C@H]1O,–,inactive,–
CC(=O)O[C@@H]1CC[C@@]2(C)C(CC[C@]3(C)C2[C@H](O)C=C2[C@H]4[C@@H](C)[C@H](C)CC[C@]4(C)CC[C@]23C)[C@@]1(C)C(=O)O (stereo not given in full),-18.4% [at 17.3 µM] (inactive),–,–
Cc1cc(C)nc(SCC(=O)Nc2ncc(Cc3cccc4ccccc34)s2)n1,-17.4% (inactive),–,–
O=C(CO)[C@@H](O)[C@H](O)[C@H](O)CO,0.351% (inactive),–,–
COc1cc(F)c(C(C)C)cc1-c1ccc(C(F)(F)F)cc1CN1C(=O)OC(c2cc(C(F)(F)F)cc(C(F)(F)F)c2)C1C (stereo not given),–,inactive,–
C[C@H]1CC[C@@]2(OC1)O[C@H]1CC3C4CC[C@H]5C[C@@H](O)CC[C@]5(C)C4=CC(=O)[C@]3(C)[C@H]1[C@@H]2C (stereo not given in full),-1.11% [at 17.3 µM] (inactive),–,–
C=C(C)[C@@H]1CC[C@]2(C(=O)O)CC[C@]3(C(=O)O)[C@H](CCC4[C@@]5(C)CCC(=O)C(C)(C)C5CC[C@]43C)C12 (stereo not given in full),-14.5% [at 17.3 µM] (inactive),–,–
C[C@H]1C[C@H]2[C@@H]3CCC4=CC(=O)C=C[C@]4(C)[C@@]3(F)[C@@H](O)C[C@]2(C)[C@@]1(O)C(=O)CCl,-24.6% (inactive),–,–
CCNC1(C(N)=O)CCN(c2ncnc3c2nc(-c2ccccc2Cl)n3-c2ccc(Cl)cc2)CC1,-10.4% (inactive),–,–
C/C(=C/CO)CCC1C(C)CCC2C(C)(C)CCCC12C (stereo not given),7.09% (inactive),–,–

Structure (SMILES),"activity change, negative = cytotoxicity",outcome,Potency
C=C1CC2[C@@]3(C)C=CC(=O)C(C)(C)C3=C(O)C(=O)[C@@]2(C)C2(C(=O)OC)C(=O)C(C)OC(=O)[C@@]12C (stereo not given in full),–,–,8.93 µM (active)
O=P(O)(O)OC(CO)CO,9.05% (inactive),–,–
CC(NCCCc1cccc(C(F)(F)F)c1)c1cccc2ccccc12 (stereo not given),-12.3% [at 17.3 µM] (inactive),–,–
CNC(=O)c1ccc2c(c1)CCO[C@H]2CCN1CCN(c2ccc(OC)cc2)CC1,-16.4% (inactive),–,–
CC(C)c1cc(-c2ccc(F)c3ccccc23)nc(N)n1,-13.8% (inactive),–,–
O=C(c1cc(Cc2n[nH]c(=O)c3ccccc23)ccc1F)N1CCCNCC1,–,inactive,–
CC(C)C[C@@H](C(=O)N[C@@H](Cc1ccc(OCc2ccccc2)cc1)C(=O)NC(C)(C)C)N(C)Cc1ccc(C(C)(C)C)cc1,-26.2% (inactive),–,–
CC(C)=CCC/C(C)=C/COCC1OC(n2ccc(=O)[nH]c2=O)C(O)C1O (stereo not given),–,inactive,–
CN(C)C(=O)Nc1cccc(-c2ccc(N(C)C)cc2)c1,-5.76% (inactive),–,–
CCOC(=O)CCNc1cc(N2CCc3ccccc3CC2)nc(-c2cccnc2)n1,–,inactive,–
CCCCCCCCCC(=O)O,-6.65% (inactive),–,–
CC(C)(C)c1ccc(C(=O)Nc2cc(Cl)c(Br)cc2C(=O)O)cc1,–,–,10.3 µM (active)
COc1ccc(-c2csc(NC(=O)[C@H]3CCCCN3S(=O)(=O)c3ccc(C)cc3)n2)cc1,-21% (inactive),–,–
Cc1ccc(/C(=C\CN2CCCC2)c2cccc(/C=C/C(=O)O)n2)cc1,-15.9% (inactive),–,–
O=C(Nc1ccc(N2C(=O)[C@@H]3[C@H](C2=O)[C@@H]2C=C[C@H]3C2)c(Cl)c1)c1ccccn1,-35.5% (inactive),–,–
COc1cc2c(cc1OCCCN1CCCC1)N=C(N)C21CCC1,6.8% (inactive),–,–
CO/N=C(\C(=O)N[C@@H]1C(=O)N2C(C(=O)OCOC(=O)C(C)(C)C)=C(/C=C\c3scnc3C)CS[C@H]12)c1csc(N)n1,11.4% (inactive),–,–
O=c1cc(N2CCN(c3cccc(C(F)(F)F)c3)CC2)[nH]c(=O)n1C1CCCCC1,-21.8% (inactive),–,–
c1ccc2c(CCC3CCNCC3)c[nH]c2c1,-7.19% (inactive),–,–
CCN(Cc1cc(Nc2nc(C)cn3c(-c4cn[nH]c4)cnc23)sn1)C(C)(C)CO,–,–,0.411 µM (active)
